Source: the supplement of paper PMC8387472
Counter-ions that a name gives are not always drawn. ± gives the standard deviation of the averaged measurements.

Each compound was assayed on mESC LDLR-Dup GFP reporter (SpCas9 MH-deletion repair) (assay: fraction of GFP+ cells relative to DMSO control (fold change); higher = more MH-deletion repair to in-frame LDLR (or more editing)). Conditions: 2 µM; 7 days post-transfection.

Row | Structure (SMILES) | fraction of GFP+ cells
1 | COc1ccc2c(c1)[nH]c1c(C)nccc12 [harmine hydrochloride] | 1.1 ± 0.11
2 | C[C@H]1CCC/C=C/[C@@H]2C[C@H](O)C[C@H]2[C@H](O)/C=C/C(=O)O1 [Brefeldin A] | 0.627 ± 0.22
3 | Cn1c(CCCC(=O)O)nc2cc(N(CCCl)CCCl)ccc21 [Bendamustine HCl] | 1.26 ± 0.33
4 | C/C(O)=C(\C#N)C(=O)Nc1cc(Br)ccc1Br | 1.04 ± 0.32
5 | CCn1cc(C(=O)O)c(=O)c2cc3c(cc21)OCO3 [Oxolinic acid] | 0.941 ± 0.23
6 | O=P1(NCCCl)OCCCN1CCCl (stereo not given) [Ifosfamide] | 1.11 ± 0.34
7 | C/C=C(\C)C(=O)N[C@@H](c1ccccc1)[C@@H](O)C(=O)O[C@H]1C[C@@]2(O)[C@@H](OC(=O)c3ccccc3)[C@@H]3[C@]4(OC(C)=O)CO[C@@H]4C[C@H](O)[C@@]3(C)C(=O)[C@H](OC(C)=O)C(=C1C)C2(C)C [Cephalomannine] | 1.54 ± 0.41
8 | CCN1CCN(C(=O)Cc2ccc(Nc3ncc(F)c(Nc4ccc(C(=O)Nc5ccccc5Cl)cc4)n3)cc2)CC1 [Aurora A Inhibitor I] | 0.548 ± 0.13
9 | Cc1cc(SCc2sc(-c3ccc(C(F)(F)F)c(F)c3)nc2C)ccc1OCC(=O)O | 1.72 ± 0.64
10 | O=P1(N(CCCl)CCCl)NCCCO1 (stereo not given) [Cyclophosphamide Monohydrate] | 1.78 ± 0.27
11 | O=C(O)CCCc1ccc(N(CCCl)CCCl)cc1 [Chloroambucil] | 2.44 ± 0.046
12 | NC(=O)c1cc(N2CC2)c([N+](=O)[O-])cc1[N+](=O)[O-] | 1.43 ± 0.66
13 | CN1CCN(c2ccc([N+](=O)[O-])c3no[n+]([O-])c23)CC1 | 1.37 ± 0.088
14 | COc1ccc2c(c1)/C(=C/c1cnc[nH]1)C(=O)N2 | 1.29 ± 0.051
15 | COC[C@H]1OC(=O)c2coc3c2[C@@]1(C)C1=C(C3=O)[C@@H]2CCC(=O)[C@@]2(C)C[C@H]1OC(C)=O [Wortmannin] | 0.685 ± 0.098
